Inconclusive results are not listed. Activity calls are given as the source filed them. Unless noted, the call rests on the fitted dose curve; in most records, active means well fitted curve in the direction sought with a large enough effect in the repeat runs; inconclusive means weak or mixed curves; inactive means no such curve, though single readings can be large; an effect the other way counts as inactive or inconclusive.
Key:
[1] = qHTS assay to identify small molecule antagonists of the glucocorticoid receptor (GR) signaling pathway - cell viability counter screen (AID 720693); further: nearly all actives have a fitted effect of over 55% in size
[2] = qHTS assay for identifying genotoxic compounds that show differential cytotoxicity against isogenic chicken DT40 cell lines with known DNA damage response pathways - wild type cell line (AID 743012); further: nearly all actives have a fitted effect of over 60% in size; further: potency means the concentration at half of the fitted maximal effect
How it was run: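 CellTiter-Glo luminescence readout of viability in wild type DT40 cells after 40 h compound exposure at 37 C/5% CO2; 300 cells/well; reagent incubated 30 min at room temperature before reading.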

[3] = qHTS assay for identifying genotoxic compounds that show differential cytotoxicity against isogenic chicken DT40 cell lines with known DNA damage response pathways - Rev3 mutant cell line (AID 743014); further: nearly all actives have a fitted effect of over 55% in size; further: potency means the concentration at half of the fitted maximal effect
[4] = qHTS assay for identifying genotoxic compounds that show differential cytotoxicity against isogenic chicken DT40 cell lines with known DNA damage response pathways - Rad54/Ku70 mutant cell line (AID 743015); further: nearly all actives have a fitted effect of over 60% in size; further: potency means the concentration at half of the fitted maximal effect
[5] = target: Androgen receptor (Homo sapiens) (UniProt P10275); assay: qHTS assay to identify small molecule agonists of the androgen receptor (AR) signaling pathway (AID 743036; active means well fitted activation curve with a large enough effect in the signal ratio in the repeat runs, with a control signal flat, not every such curve was filed as active; the % refers to the signal ratio)
Sequence of Androgen receptor (Homo sapiens) (P10275 whole entry, looked up): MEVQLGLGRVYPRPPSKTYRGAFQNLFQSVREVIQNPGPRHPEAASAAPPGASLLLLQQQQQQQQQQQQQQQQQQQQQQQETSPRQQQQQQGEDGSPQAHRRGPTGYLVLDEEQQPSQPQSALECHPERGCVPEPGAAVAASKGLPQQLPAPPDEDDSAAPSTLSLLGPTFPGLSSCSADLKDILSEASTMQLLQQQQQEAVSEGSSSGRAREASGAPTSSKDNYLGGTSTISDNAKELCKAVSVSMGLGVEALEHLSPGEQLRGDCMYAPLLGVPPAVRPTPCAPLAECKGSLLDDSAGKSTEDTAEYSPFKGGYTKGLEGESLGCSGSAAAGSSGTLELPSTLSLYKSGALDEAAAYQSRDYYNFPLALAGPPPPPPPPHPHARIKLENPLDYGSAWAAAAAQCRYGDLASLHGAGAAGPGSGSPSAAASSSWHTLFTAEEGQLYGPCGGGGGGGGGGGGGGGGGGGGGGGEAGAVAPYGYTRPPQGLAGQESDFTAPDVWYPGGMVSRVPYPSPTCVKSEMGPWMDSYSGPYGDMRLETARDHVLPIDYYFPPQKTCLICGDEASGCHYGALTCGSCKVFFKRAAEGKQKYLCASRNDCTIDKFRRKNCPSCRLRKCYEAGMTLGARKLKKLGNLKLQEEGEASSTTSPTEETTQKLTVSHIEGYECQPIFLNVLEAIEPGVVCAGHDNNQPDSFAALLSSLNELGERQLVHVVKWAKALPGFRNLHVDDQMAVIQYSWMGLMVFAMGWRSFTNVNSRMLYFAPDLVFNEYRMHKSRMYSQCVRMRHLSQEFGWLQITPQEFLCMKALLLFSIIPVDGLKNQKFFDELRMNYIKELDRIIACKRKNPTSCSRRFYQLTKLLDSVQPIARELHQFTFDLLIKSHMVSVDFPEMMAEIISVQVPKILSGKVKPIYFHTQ
How it was run: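 Screening used 2,000 AR-bla HEK293 cells per well, treated 16 h at 37C with test compounds in DMSO alongside positive and DMSO-only controls; beta-lactamase activity was then read by LiveBLAzer B/G FRET fluorescence after 2 h at room temperature.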

[6] = target: Androgen receptor (Homo sapiens) (UniProt P10275); assay: qHTS assay to identify small molecule agonists of the androgen receptor (AR) signaling pathway using the MDA cell line (AID 743040; further: nearly all actives have a fitted effect of over 20% in size)
How it was run: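 Luciferase agonist assay: 16 h compound exposure at 37C without CO2 in MDA-kb2 AR-luc cells, whose MMTV promoter responds to both AR and GR. Luminescence measured after 30 min room-temperature incubation with ONE-Glo.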

[7] = qHTS assay to identify small molecule antagonists of the androgen receptor (AR) signaling pathway using the MDA cell line - cell viability counter screen (AID 743041; further: nearly all actives have a fitted effect of over 45% in size)
How it was run: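 Viability read by CellTiter-Fluor fluorescence in the same wells as the antagonist screen, added after 15.5 h of a 16 h, 37C exposure. Human breast carcinoma MDA-kb2 AR-luc cells, compounds co-dosed with agonist R1881.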

[8] = target: Androgen receptor (Homo sapiens) (UniProt P10275); assay: qHTS assay to identify small molecule antagonists of the androgen receptor (AR) signaling pathway using the MDA cell line (AID 743042; further: nearly all actives have a fitted effect of over 55% in size)
How it was run: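 Antagonist mode: compounds plus R1881 agonist added to MDA-kb2 AR-luc cells, incubated 16 h at 37C. Luciferase reporter luminescence quantified, with multiplexed CellTiter-Fluor readout for cell viability.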

[9] = qHTS assay to identify small molecule antagonists of the thyroid receptor (TR) signaling pathway - cell viability counter screen (AID 743064); further: nearly all actives have a fitted effect of over 50% in size
How it was run: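 Viability of T3-stimulated (1 nM final) GH3.TRE-Luc cells is measured by CellTiter-Fluor fluorescence after 23.5 h compound exposure at 37 °C plus 30 min reagent incubation.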

[10] = qHTS assay to identify small molecule antagonists of the thyroid receptor (TR) signaling pathway (AID 743065); further: series mostly up to about 70 µM; nearly all actives have a fitted effect of over 55% in size
How it was run: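 Antagonism measured as loss of luciferase signal in GH3 cells stably carrying a TRE-luciferase reporter, co-treated with compound and T3 (1 nM final) for 23.5 h at 37 C. Viability was read in the same well by CellTiter-Fluor.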

[11] = system: thyroid hormone receptor (rat, GH3 cells); assay: qHTS assay to identify small molecule agonists of the thyroid receptor (TR) signaling pathway (AID 743066; calls by dose curve)
[12] = qHTS assay to identify small molecule antagonists of the estrogen receptor alpha (ER-alpha) signaling pathway - cell viability counter screen (AID 743074; calls by dose curve;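 further: HEK293 cells carrying ER-alpha-UAS-bla reporter stimulated with 17beta-estradiol; nearly all actives have a fitted effect of over 45% in size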)
[13] = qHTS assay to identify small molecule antagonists of the estrogen receptor alpha (ER-alpha) signaling pathway using the BG1 cell line - cell viability counter screen (AID 743081);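 further: compound given together with 17beta-estradiol as the ER stimulus; series mostly up to about 70 µM; nearly all actives have a fitted effect of over 45% in size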
Aromatase (Homo sapiens) = Aromatase (Homo sapiens) (UniProt P11511); assay: qHTS assay to identify aromatase inhibitors (AID 743083); further: nearly all actives have a fitted effect of over 55% in size; further: potency means the concentration at half of the fitted maximal effect; on activity, negative = inhibition: series mostly up to about 70 µM
Sequence of Aromatase (Homo sapiens) (P11511 whole entry, looked up): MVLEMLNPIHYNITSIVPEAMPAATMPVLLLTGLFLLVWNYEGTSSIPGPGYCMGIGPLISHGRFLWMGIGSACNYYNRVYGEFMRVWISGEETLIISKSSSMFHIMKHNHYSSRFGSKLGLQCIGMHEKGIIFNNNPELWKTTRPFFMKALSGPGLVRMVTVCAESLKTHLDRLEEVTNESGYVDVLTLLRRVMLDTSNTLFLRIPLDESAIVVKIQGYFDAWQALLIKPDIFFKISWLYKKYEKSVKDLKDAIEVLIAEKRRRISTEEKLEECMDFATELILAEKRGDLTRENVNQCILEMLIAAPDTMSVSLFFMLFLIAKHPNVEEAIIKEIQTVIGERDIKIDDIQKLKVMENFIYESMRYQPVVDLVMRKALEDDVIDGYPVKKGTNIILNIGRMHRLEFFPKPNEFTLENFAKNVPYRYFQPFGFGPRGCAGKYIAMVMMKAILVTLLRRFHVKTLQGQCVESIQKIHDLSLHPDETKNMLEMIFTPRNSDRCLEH

[14] = qHTS assay to identify aromatase inhibitors - cell viability counter screen (AID 743084)
[15] = target: Estrogen receptor (Homo sapiens) (UniProt P03372); assay: qHTS assay to identify small molecule antagonists of the estrogen receptor alpha (ER-alpha) signaling pathway (AID 743069; active means well fitted curve in the direction sought with a large enough effect in the signal ratio in the repeat runs, not every such curve was filed as active; the % refers to the signal ratio)
Sequence of Estrogen receptor (Homo sapiens) (P03372 whole entry, looked up): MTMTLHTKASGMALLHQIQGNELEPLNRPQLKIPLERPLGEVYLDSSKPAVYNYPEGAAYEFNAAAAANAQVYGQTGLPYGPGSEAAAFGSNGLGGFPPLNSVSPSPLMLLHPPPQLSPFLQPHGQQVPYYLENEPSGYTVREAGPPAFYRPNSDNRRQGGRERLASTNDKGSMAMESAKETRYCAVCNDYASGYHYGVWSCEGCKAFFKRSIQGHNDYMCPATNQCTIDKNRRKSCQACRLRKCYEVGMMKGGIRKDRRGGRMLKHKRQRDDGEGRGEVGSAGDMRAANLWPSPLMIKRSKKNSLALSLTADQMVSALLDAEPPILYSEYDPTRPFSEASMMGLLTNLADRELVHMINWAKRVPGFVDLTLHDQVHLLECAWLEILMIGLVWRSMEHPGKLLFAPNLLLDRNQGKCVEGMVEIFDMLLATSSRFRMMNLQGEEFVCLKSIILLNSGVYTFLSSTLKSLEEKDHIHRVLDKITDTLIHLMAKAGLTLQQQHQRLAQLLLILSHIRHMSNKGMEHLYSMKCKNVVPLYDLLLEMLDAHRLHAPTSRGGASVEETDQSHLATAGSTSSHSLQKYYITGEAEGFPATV
How it was run: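 Antagonist mode: compounds in DMSO were co-added with 17beta-estradiol to ER-alpha-bla HEK293 cells (2% charcoal-stripped serum) and left 18 h at 37C. Reporter inhibition was measured as FRET fluorescence after 2 h LiveBLAzer substrate at room temperature.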

[16] = target: Estrogen receptor (Homo sapiens) (UniProt P03372); assay: qHTS assay to identify small molecule agonists of the estrogen receptor alpha (ER-alpha) signaling pathway (AID 743075; calls by dose curve;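 further: HEK293 GripTite cells with ER-alpha and UAS-driven beta-lactamase reporter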)
[17] = target: Estrogen receptor (Homo sapiens) (UniProt P03372); assay: qHTS assay to identify small molecule agonists of the estrogen receptor alpha (ER-alpha) signaling pathway using the BG1 cell line (AID 743079); further: nearly all actives have a fitted effect of over 20% in size; further: potency means the concentration at half of the fitted maximal effect
[18] = qHTS assay to identify small molecule antagonists of the estrogen receptor alpha (ER-alpha) signaling pathway using the BG1 cell line (AID 743080; calls by dose curve;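 further: BG1 cells stimulated with 17beta-estradiol alongside compound; nearly all actives have a fitted effect of over 25% in size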; further: potency means the concentration at half of the fitted maximal effect)
How it was run: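 After 5 days in phenol-red-free 10% charcoal-stripped FBS medium, BG1-Luc-4E2 cells were seeded, left 24 h at 37 C, co-treated with compounds and 17beta-estradiol for 21.5 h, then assayed for viability and luciferase.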

[19] = qHTS assay to identify small molecule antagonists of the androgen receptor (AR) signaling pathway - cell viability counter screen (AID 743033; further: nearly all actives have a fitted effect of over 45% in size)
On the % scale 0 is the no-effect control and ±100 the full control effect.

C1=CCC2CC=CC2C1 (stereo not drawn)
inactive: Potency [1] | Potency [2] | Potency [3] | Potency [4] | outcome [5] | Potency [6] | Potency [7] | Potency [8] | Potency [9] | Potency [10] | Potency [11] | Potency [12] | Potency [13] | Potency (Aromatase (Homo sapiens)) | Potency [14]

CCN(CC)CCOc1ccccc1C(=O)CCc1ccccc1
active: Potency [2] 11.9 µM | Potency [3] 26.6 µM | Potency [4] 26.6 µM
inactive: Potency [1] | Potency [7] | Potency [11] | Potency [15] | Potency [12] | Potency [16] | Potency [17] | Potency [18] | Potency [13] | Potency (Aromatase (Homo sapiens)) | Potency [14]

O=C(O)c1cc(Cl)cc(Cl)c1O
inactive: Potency [1] | Potency [3] | Potency [4] | Potency [19] | outcome [5] | Potency [6] | Potency [7] | Potency [8] | Potency [9] | Potency [11] | Potency [12] | Potency [13] | Potency (Aromatase (Homo sapiens)) | Potency [14]

C=C(C)C(=O)OCCC(F)(F)C(F)(F)C(F)(F)C(F)(F)C(F)(F)C(F)(F)F
inactive: Potency [1] | Potency [2] | Potency [4] | Potency [7] | Potency [9] | Potency [11] | Potency [15] | Potency [12] | Potency [16] | Potency [17] | Potency [18] | Potency [13] | Potency (Aromatase (Homo sapiens)) | Potency [14]

CCCCCCCCCCCCCC(=O)OCC(O)CO (stereo not drawn)
active: Potency [3] 43.3 µM | Potency [4] 43.3 µM
inactive: Potency [1] | Potency [19] | outcome [5] | Potency [6] | Potency [7] | Potency [8] | Potency [9] | Potency [11] | Potency [12] | Potency [13] | Potency (Aromatase (Homo sapiens)) | Potency [14]

CCCCCCCC(=O)Oc1c(Br)cc(C#N)cc1Br
inactive: Potency [1] | Potency [2] | Potency [3] | Potency [7] | Potency [11] | Potency [16] | Potency [13]
active: Potency [18] 60.9 µM | Potency (Aromatase (Homo sapiens)) 60.9 µM

CC1=CC[C@@H]2C[C@H]1C2(C)C
inactive: Potency [1] | Potency [2] | Potency [19] | Potency [7] | Potency [10] | activation [11] 0.116% [at 18 µM] | activity, negative = inhibition [15] 12.8% [at 15 µM] | activity, negative = cytotoxicity [12] -16.5% [at 15 µM] | activation [16] -0.944% [at 14.9 µM] | Potency [17] | Potency [18] | Potency [13] | Potency (Aromatase (Homo sapiens)) | Potency [14]

CCCOC(=O)c1c(Cl)c(Cl)c(Cl)c(Cl)c1C(=O)OCCC
inactive: Potency [1] | Potency [9] | Potency [11] | Potency [12] | Potency [13] | Potency [14]
active: Potency [2] 54.5 µM | Potency [3] 61.1 µM | Potency [4] 61.1 µM

CCCCCCC(O)CCOC(C)=O (stereo not drawn)
inactive: Potency [1] | Potency [2] | Potency [4] | Potency [19] | Potency [7] | Potency [9] | Potency [10] | Potency [11] | Potency [15] | Potency [12] | Potency [16] | Potency [17] | Potency [18] | Potency [13] | Potency (Aromatase (Homo sapiens)) | Potency [14]

CCN(CC)c1cccc(O)c1
active: Potency [17] 70 µM
inactive: Potency [1] | Potency [2] | Potency [4] | Potency [6] | Potency [7] | Potency [8] | Potency [9] | Potency [10] | Potency [11] | Potency [12] | Potency [18] | Potency [13] | Potency (Aromatase (Homo sapiens)) | Potency [14]

C[C@@H]1C[C@H]2[C@@H]3CCC4=CC(=O)C=C[C@]4(C)[C@@]3(F)[C@@H](O)C[C@]2(C)[C@@]1(O)C(=O)COP(=O)(O)O
inactive: Potency [1] | Potency [2] | Potency [4] | Potency [19] | Potency [7] | Potency [9] | Potency [10] | Potency [11] | Potency [12] | Potency [16] | Potency [13] | Potency (Aromatase (Homo sapiens)) | Potency [14]

CC1CCc2nccnc21 (stereo not drawn)
inactive: Potency [1] | Potency [2] | Potency [19] | Potency [7] | Potency [9] | Potency [10] | Potency [11] | Potency [15] | Potency [12] | Potency [16] | Potency [17] | Potency [18] | Potency [13] | Potency (Aromatase (Homo sapiens)) | Potency [14]
active: Potency [4] 54.5 µM
